# Assay outcomes (PubChem BioAssay)
# An excerpt weighted towards active compounds, which were near 4.5% of everything screened.
# PrPC surface inh: inhibitors of human cell surface prion protein PrPC, primary screen, cell-based, TR-FRET. AID 720596, 2013. inhibition, % at 13.8 µM. Major prion protein (Homo sapiens), P04156. TR-FRET read-out. 370,000 tested, 0.43% active; in the data active = inhibition above about 24%; note: 0% = median of the test wells and 100% = reference compound wells
# FBA Mtb inh: Mtb FBA enzyme inhibitors, primary screen, biochemical, fluorescence, strain H37Rv; Fructose-bisphosphate aldolase (Mycobacterium tuberculosis (strain ATCC 25618 / H37Rv)), …; 360,000 tested, 2.3% active; inhibition, % at 1 µM; purified M. tuberculosis FBA, fluorescence read-out; in the data active = inhibition above about 27%;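 note: 0% = vehicle and 100% = reference inhibitor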
# Target sequence (P9WQA3 whole entry, looked up): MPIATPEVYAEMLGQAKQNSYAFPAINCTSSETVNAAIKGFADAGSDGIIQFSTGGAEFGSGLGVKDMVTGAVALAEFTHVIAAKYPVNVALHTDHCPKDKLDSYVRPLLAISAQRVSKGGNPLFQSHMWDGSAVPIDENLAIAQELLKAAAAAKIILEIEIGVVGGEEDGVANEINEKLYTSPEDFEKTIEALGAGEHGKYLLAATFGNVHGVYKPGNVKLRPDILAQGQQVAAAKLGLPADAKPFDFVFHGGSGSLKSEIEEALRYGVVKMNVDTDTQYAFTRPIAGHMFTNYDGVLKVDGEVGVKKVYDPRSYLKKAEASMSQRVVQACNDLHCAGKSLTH
# PfHsp40 yeast: rescue of yeast from PfHsp40 toxicity, primary screen, S. cerevisiae, ATP luminescence | S. cerevisiae expressing PfHsp40, growth rescue | growth rescue, % at 12.5 µM | 340,000 tested, 0.68% active; in the data active = growth rescue above about 28%, passing the limit was not always enough;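 note: yeast W303a lacking pdr1 and pdr3 grown in galactose medium; growth measured after three days at 30 °C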
# GDH-TPI inh: GDH-TPI coupling enzyme inhibitors, primary screen, artefact control for M. tuberculosis FBA inhibitor project, biochemical, absorbance, full deck; GDH-TPI coupled enzyme counterscreen, NADH absorbance; 360,000 tested, 1.2% active; inhibition, % at 4.8 µM; in the data active = inhibition above about 30%;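 note: 0% = DMSO wells and 100% = wells lacking the enzyme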
# PrP UTR inh: inhibition of PrP 5' UTR reporter expression | inhibition, % (concentration not given with the values) | cell-based PrP 5' UTR mRNA reporter, plate reader | 340,000 tested, 0.35% active; in the data active = inhibition above about 52%; note: 0 = median of the neutral control wells
# BJeLR lethal: MLPCN primary cell-based screen for lethality selective to Ras in HRASV12 cells; AID 1554, 2009; BJeLR (HRASV12) viability, CellTiter-Glo ATP luminescence, 48 h; inhibition, % (no concentration beside the values); 300,000 tested, 0.17% active; in the data active = inhibition above about 50%
# * marks the source's active call; other numbers are inactive results; . = no result given; + = active, no number.
SMILES,PrPC surface inh,FBA Mtb inh,PfHsp40 yeast,GDH-TPI inh,PrP UTR inh,BJeLR lethal
Cc1cccc(C(=O)Nc2ccc(C(=O)N/N=C/c3ccc(C)o3)cc2)c1,7,-3,0,41*,-15,0
N#Cc1c(N2C(=O)c3ccc(C(=O)O)cc3C2=O)sc2c1CCCC2,0,-1,0,2,-31,-3
COc1ccccc1C(=O)NC(CCSC)C(=O)NNC(=O)c1ccccc1O (centres undefined),5,23,98*,14,14,.
C#CCCN([C@@H](CC(C)C)C(=O)OC)S(=O)(=O)c1ccccc1Br,-8,.,.,.,.,.
COC(=O)C[C@]1(C(=O)OC)CN(C#N)N(c2ccc(Cl)cc2)C12c1ccccc1-c1ccccc12,75*,-2,-2,10,-1,67*
CCCCN(CC)CCNC(=O)CCC(=O)Nc1ccc2nc(N3CCN(C)CC3)cc(C)c2c1,9,138*,1,3,-1,6
c1nc(NCC2CCCC2)c2cc(-c3ccc4c(c3)OCO4)ccc2n1,10,.,.,.,.,.
COC(=O)C1CN(Cc2ccc(F)cc2)CCS(=O)(=O)N1Cc1cn(CCOC(C)=O)nn1 (centres undefined),10,.,.,.,.,.
Clc1ccc(C(Cn2ccnc2)OCc2c(Cl)cccc2Cl)c(Cl)c1 (centres undefined),7,-1,103*,-1,-16,.
Cc1c(OCC(=O)OC(C)(C)C)ccc2c3c(c(=O)oc12)CCC3,12,9,2,12,-22,-8
Cc1cc(C)c2nc(C)cc(Nc3ccc(C(=O)NCCO)cc3)c2c1,-21,4,0,59*,-69,1
CCc1cc(C(=O)O)c(NC(=O)/C=C/c2ccc(OC)cc2)s1,-4,-1,-1,74*,-36,-13
O=C(OCc1cn(Cc2c(F)cccc2F)nn1)N1CCOCC1,0,.,.,.,.,.
Cc1cc(Cl)n2c(nc3cc(F)c(F)cc32)c1C#N,-8,16,8,-2,2,128*
Cc1ccc(/C=N/Nc2nc(C(C)(C)C)cs2)o1,5,-1,-1,1,-61,-1
CC1(C)CC(N=c2cc(-c3ccccc3)oc3ccc(Cl)cc23)CC(C)(C)N1,-3,1,12,15,-21,12
CNS(=O)(=O)c1cccc(C(=O)OCC(=O)Nc2ccc(-c3nc4ccc(C)cc4s3)cc2)c1,.,29*,0,23,-17,-3
Cc1cc2cc(C(c3nnnn3CC3CCCO3)N3CCCc4ccccc43)c(=O)[nH]c2cc1C (centres undefined),-13,4,2,34*,-1,5
Cc1c(C)c2ccc(OCC(=O)N3CCC(C(=O)O)(c4ccccc4)CC3)cc2oc1=O,-1,140*,-1,14,-11,-1
Cc1oc2c(c(C)cc3oc(=O)c(CC(=O)N[C@@H](CCCNC(N)=O)C(=O)O)c(C)c32)c1C,-6,11,-1,5,-16,-8
Cc1cc(NC(=O)c2c(F)cccc2Cl)n(-c2nc3ccccc3[nH]2)n1,-2,0,113*,-17,-34,3
O=C(NCc1cccnc1)c1cnc2sccn2c1=O,4,21,-1,41*,-55,2
C[C@H]1/C=C/CC(=O)N[C@@H](c2ccc3ccccc3c2)[C@@H](C)/C=C/CC(=O)N[C@H]1c1ccc2ccccc2c1,-4,.,.,.,.,.
COC(=O)c1cn(C)c2ccc(S(=O)(=O)N3CCCCC3)cc2c1=O,6,5,0,40*,-9,4
COc1ccc(C2C(C(=O)Nc3cc(OC)ccc3OC)CCC(=O)N2c2ccc(OC)cc2)cc1 (centres undefined),-6,.,.,.,.,.
SMILES,PrPC surface inh,FBA Mtb inh,PfHsp40 yeast,GDH-TPI inh,PrP UTR inh,BJeLR lethal
Cc1ccc(/C=c2\sc3nc(-c4ccco4)nn3c2=O)o1,.,-2,-3,40*,-6,-5
COc1ccc2c(Cl)c(C(=O)N/N=C/c3c(C)[nH]c4ccccc34)sc2c1,10,2,0,22,9,-13
Cc1cccc(Oc2coc3cc(OC(=O)c4cncc(Br)c4)ccc3c2=O)c1,6,15,-1,13,-11,2
COCCSc1ccccc1C(=O)N1CCN(Cc2ccccc2)CC1,-2,1,0,-1,-10,-4
O=C(O)c1ccccc1NS(=O)(=O)c1ccc(N/N=C/c2ccc(O)c(O)c2)c([N+](=O)[O-])c1,-17,1,7,46*,-4,.
Brc1ccccc1-c1nnc2sc(-c3ccc4c(c3)OCCO4)nn12,8,13,2,9,-3,2
Cc1c(CC(=O)N2CCN(C(=O)C3COc4ccccc4O3)CC2)c(=O)oc2cc(O)ccc12 (centres undefined),5,+,1,13,4,5
